Measured values published in PubChem BioAssay (NCATS).
Records with an inconclusive call do not appear. The source made the active and inactive calls. The call rests on the fitted dose curve; in most records, active means well fitted curve in the direction sought with a large enough effect; inconclusive means small, poorly fitted or top-dose-only effect, or another doubt; inactive means no such curve, though single readings can be large; an effect the other way counts as inactive or inconclusive.

What was measured:
[1] = molecular target: Rap guanine nucleotide exchange factor 3 (Homo sapiens) (UniProt O95398); experiment: Confirmatory qHTS for antagonist of cAMP-regulated guanine nucleotide exchange factor 3 (EPAC1) (AID 1645880); conditions: EPAC1 Rap1B-BODIPY-GDP exchange, fluorescence; activity, negative = inhibition: at 115 µM (top of the series); further: nearly all actives have a fitted effect of over 55% in size; further: potency means the concentration at half of the fitted maximal effect;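 on activity, negative = inhibition: plate controls were DMSO only for no effect and full effect of the ATA control for full effect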
In short: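 Nucleotide exchange uses 100 nM EPAC1, 250 nM RAP1B-BODIPY-GDP and 50 uM GDP, with compounds in a concentration-titration series. After 5 min at room temperature, fluorescence (480 nm ex/540 nm em) is read every 5 min for 30 min. Data are normalized to control ATA and DMSO.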

[2] = molecular target: Rap guanine nucleotide exchange factor 3 (Homo sapiens) (UniProt O95398); experiment: Confirmatory qHTS for agonist of cAMP-regulated guanine nucleotide exchange factor 3 (EPAC1) (AID 1645881); further: nearly all actives have a fitted effect of over 75% in size; further: potency means the concentration at half of the fitted maximal effect;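 on activation: EPAC1 catalysed release of BODIPY-GDP from Rap1B seen as fluorescence loss; 100% = effect of cAMP agonist control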
[3] = molecular target: Rap guanine nucleotide exchange factor 4 (Homo sapiens) (UniProt Q8WZA2); experiment: Confirmatory qHTS for antagonist of cAMP-regulated guanine nucleotide exchange factor 4 (EPAC2) (AID 1645885); further: nearly all actives have a fitted effect of over 25% in size; further: potency means the concentration at half of the fitted maximal effect; on activity change, negative = inhibition: on the % scale 0 is the no-effect control and ±100 the full control effect
[4] = molecular target: Rap guanine nucleotide exchange factor 3 (Homo sapiens) (UniProt O95398); experiment: Counterscreen qHTS for antagonist of cAMP-regulated guanine nucleotide exchange factor 3 (EPAC1) (AID 1645888);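 further: fluorescence loss as bound BODIPY-GDP is released from Rap1B; % of control where 0% means no effect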
In short: (§1)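 Measured: fluorescence of BODIPY-GDP bound to Rap1B, which falls as exchange proceeds. Conditions include 50 uM competing GDP, 5 and 30 min reads, and a later cAMP challenge for antagonist detection.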

[5] = molecular target: Rap guanine nucleotide exchange factor 3 (Homo sapiens) (UniProt O95398); experiment: Counterscreen qHTS for agonist of cAMP-regulated guanine nucleotide exchange factor 3 (EPAC1) (AID 1645889); further: % of control where 0% means no effect; nearly all actives have a fitted effect of over 40% in size
In short: as §1

Rap guanine nucleotide exchange factor 4 (Homo sapiens), sequence (Q8WZA2 whole entry, looked up): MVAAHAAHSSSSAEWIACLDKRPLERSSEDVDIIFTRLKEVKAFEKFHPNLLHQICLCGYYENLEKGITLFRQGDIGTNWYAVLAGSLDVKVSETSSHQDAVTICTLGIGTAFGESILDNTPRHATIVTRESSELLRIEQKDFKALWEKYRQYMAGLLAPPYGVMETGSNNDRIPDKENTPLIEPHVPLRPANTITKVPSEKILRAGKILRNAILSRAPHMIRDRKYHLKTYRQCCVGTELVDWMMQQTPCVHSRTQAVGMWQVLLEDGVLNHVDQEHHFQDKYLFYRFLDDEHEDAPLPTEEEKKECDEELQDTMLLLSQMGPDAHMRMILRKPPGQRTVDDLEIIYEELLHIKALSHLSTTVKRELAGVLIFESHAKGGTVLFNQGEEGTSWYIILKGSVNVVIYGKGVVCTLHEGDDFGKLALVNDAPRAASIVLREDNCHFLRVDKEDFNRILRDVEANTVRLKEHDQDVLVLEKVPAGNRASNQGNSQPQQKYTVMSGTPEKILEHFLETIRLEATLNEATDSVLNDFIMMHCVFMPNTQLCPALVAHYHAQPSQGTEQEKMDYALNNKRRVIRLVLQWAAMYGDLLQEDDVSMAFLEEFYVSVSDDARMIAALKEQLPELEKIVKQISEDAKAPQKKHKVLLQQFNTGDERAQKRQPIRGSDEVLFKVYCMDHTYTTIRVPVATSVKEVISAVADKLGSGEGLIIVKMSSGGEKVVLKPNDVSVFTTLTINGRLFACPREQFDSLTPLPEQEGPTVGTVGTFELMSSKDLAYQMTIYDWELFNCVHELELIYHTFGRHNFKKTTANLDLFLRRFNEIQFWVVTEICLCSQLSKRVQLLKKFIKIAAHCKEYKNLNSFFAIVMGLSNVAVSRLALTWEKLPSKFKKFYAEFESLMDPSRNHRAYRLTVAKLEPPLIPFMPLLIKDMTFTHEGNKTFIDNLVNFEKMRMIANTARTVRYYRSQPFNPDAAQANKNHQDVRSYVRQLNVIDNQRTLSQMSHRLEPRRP
Rap guanine nucleotide exchange factor 3 (Homo sapiens), sequence (O95398 whole entry, looked up): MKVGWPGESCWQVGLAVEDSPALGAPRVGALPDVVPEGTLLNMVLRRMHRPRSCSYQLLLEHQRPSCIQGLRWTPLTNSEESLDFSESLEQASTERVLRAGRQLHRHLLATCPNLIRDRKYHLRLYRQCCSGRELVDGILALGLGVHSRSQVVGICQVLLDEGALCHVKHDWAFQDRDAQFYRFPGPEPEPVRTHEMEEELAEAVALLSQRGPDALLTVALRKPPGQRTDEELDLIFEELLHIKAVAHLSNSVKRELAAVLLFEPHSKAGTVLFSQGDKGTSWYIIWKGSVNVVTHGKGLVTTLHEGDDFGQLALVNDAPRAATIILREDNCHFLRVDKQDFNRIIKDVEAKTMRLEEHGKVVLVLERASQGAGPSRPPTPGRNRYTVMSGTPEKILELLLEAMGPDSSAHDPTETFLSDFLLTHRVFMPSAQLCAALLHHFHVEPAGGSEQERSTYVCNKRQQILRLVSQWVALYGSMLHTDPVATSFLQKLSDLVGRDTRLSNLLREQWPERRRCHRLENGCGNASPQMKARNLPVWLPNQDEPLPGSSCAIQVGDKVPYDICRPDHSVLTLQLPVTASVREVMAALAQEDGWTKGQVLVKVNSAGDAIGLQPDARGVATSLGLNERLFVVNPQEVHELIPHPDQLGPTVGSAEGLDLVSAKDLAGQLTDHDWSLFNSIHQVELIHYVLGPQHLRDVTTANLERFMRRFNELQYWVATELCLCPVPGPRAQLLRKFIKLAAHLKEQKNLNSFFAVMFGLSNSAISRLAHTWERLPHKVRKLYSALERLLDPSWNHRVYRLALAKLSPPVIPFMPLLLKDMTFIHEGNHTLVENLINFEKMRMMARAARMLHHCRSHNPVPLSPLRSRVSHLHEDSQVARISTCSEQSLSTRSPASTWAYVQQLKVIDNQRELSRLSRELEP

N#CC(C#N)=C1C=C2C=C(N3CCOCC3)CCC2CC1 (stereo unspecified)
active: Potency [2] 44.7 µM | Potency [3] 37.9 µM
inactive: Potency [1] | Potency [4]

O=C1/C(=C\c2cccnc2)Sc2ccccc21
inactive: Potency [1] | Potency [2] | Potency [3] | Potency [4]

Cc1ccc(CNC(=O)CN(c2cc(C)cc(C)c2)S(=O)(=O)c2c(C)[nH]c(=O)[nH]c2=O)cc1
inactive: Potency [1] | Potency [2] | Potency [3] | Potency [4]

CCOc1ccccc1N1CCN(C(=O)c2cc3c(s2)CCC3)CC1
inactive: Potency [1] | Potency [2] | Potency [3] | Potency [4]

COc1cccc(-c2nc(N3CCN(c4ccccc4)CC3)c3ccccc3n2)c1O
inactive: Potency [1] | Potency [2] | Potency [3] | Potency [4]

COc1ccc(-n2c(O)c(/C=N/NS(=O)(=O)c3cc(C)ccc3C)c3ccccc3c2=O)cc1OC
inactive: Potency [1] | Potency [2] | Potency [4]
active: Potency [3] 33.8 µM

CC(NC(=O)c1ccc(Br)s1)c1ccncc1 (stereo unspecified)
inactive: Potency [1] | Potency [2] | Potency [3] | Potency [4]

CC(=O)c1cccc(NC(=O)Cn2cc(C(=O)c3cccc(Cl)c3)c(=O)c3ccc(C)nc32)c1
inactive: Potency [1] | Potency [2] | outcome [3] inactive [at 12.7 µM] | Potency [4]

Cc1ccc(NC(=O)N2CC3CCCN3c3ccccc32)cc1Cl (stereo unspecified)
inactive: Potency [1] | Potency [2] | Potency [3] | Potency [4]

O=c1onc(-c2ccccc2)n1-c1cc(Cl)cc(Cl)c1
inactive: Potency [1] | Potency [2] | Potency [3] | Potency [4] | Potency [5]

CCC(C)Cn1c(COc2ccc(OC)cc2)nc2ccccc21 (stereo unspecified)
inactive: Potency [1] | Potency [2] | Potency [3] | Potency [4] | Potency [5]

C=CCN1C(=O)/C(=C/C=C2/N(CC)c3ccc(S(=O)(=O)N(C)C)cc3N2CC)SC1=S
inactive: Potency [1] | Potency [2] | Potency [3] | activity change, negative = inhibition [4] -11.8% [at 30.8 µM] | activation [5] 14.5% [at 30.8 µM]

CC(=O)N1CCN(C(=O)c2[nH]c(C(F)(F)F)nc2-c2ccccc2)CC1
inactive: Potency [1] | Potency [2] | Potency [3] | Potency [4] | Potency [5]

O=C1COc2ccc(C(=O)COC(=O)c3ccc4ccccc4n3)cc2N1
active: Potency [1] 75.7 µM
inactive: Potency [2] | Potency [3] | Potency [4] | Potency [5]

CCOc1ccccc1NC(=O)N1CCC(N2CCN(Cc3ccccc3)C(=O)C2=O)CC1
inactive: Potency [1] | Potency [2] | outcome [3] inactive [at 12.7 µM] | Potency [4] | Potency [5]

O=C1C=C(c2ccccc2Oc2ccccc2)C[C@@H](c2ccc3c(c2)OCO3)C1
inactive: Potency [1] | Potency [2] | Potency [3] | Potency [4] | Potency [5]

COC(=O)c1c(SC)nc2ccccc2c1OCc1ccccc1Cl
inactive: Potency [1] | Potency [2] | Potency [3] | Potency [4] | Potency [5]

Cc1ccc([N+](=O)[O-])cc1NC(=O)CN(C1CCCCC1)S(=O)(=O)c1ccc(Cl)cc1
active: Potency [3] 8.49 µM
inactive: Potency [1] | Potency [2] | Potency [4] | Potency [5]

CC(=O)Nc1ccc(/C(C)=N/NC(=O)c2ccc(COc3ccccc3Cl)o2)cc1
inactive: Potency [1] | Potency [2] | Potency [3] | activity change, negative = inhibition [4] 0.248% [at 30.8 µM] | activation [5] 15.7% [at 30.8 µM]

Cc1ccc(-n2nc3c(=O)n(CCCC(=O)NCc4ccc(F)cc4)nc(C)c3c2C)cc1
inactive: Potency [1] | Potency [2] | outcome [3] inactive [at 12.7 µM] | Potency [4] | Potency [5]

Cc1cccc(NC(=O)CC2C(=O)OCCN2Cc2ccccc2)c1 (stereo unspecified)
inactive: Potency [1] | Potency [2] | Potency [3] | Potency [4] | Potency [5]

COc1ccc(Cn2c(=O)cc(C)[nH]c2=S)cc1
inactive: Potency [1] | Potency [2] | Potency [3] | activity change, negative = inhibition [4] -27% [at 30.8 µM] | activation [5] -6.93% [at 30.8 µM]

CC(=O)C1=CCC(c2cccc(Cl)c2)N(S(=O)(=O)c2ccc(C)cc2)C1 (stereo unspecified)
inactive: Potency [1] | Potency [2] | Potency [3] | Potency [4] | Potency [5]

N#CC1=C2N=C(N)c3c(sc4c3CCCCC4)N2C2=C(C(=O)CCC2)C1c1ccccc1 (stereo unspecified)
inactive: Potency [1] | Potency [2] | Potency [3] | Potency [4] | Potency [5]

Cc1ccc2nc(SCC(=O)c3c(N)n(C4CC4)c(=O)[nH]c3=O)[nH]c2c1
inactive: Potency [1] | Potency [2] | Potency [3] | Potency [4] | Potency [5]

CCn1nc(C)c(C(=O)Nc2cc(Oc3ccc(Cl)cc3)cc([N+](=O)[O-])c2)c1C
inactive: Potency [1] | Potency [2] | Potency [3] | Potency [4] | Potency [5]

O=S(=O)(c1ccc(Br)c2ccccc12)N1CCCC1
inactive: Potency [1] | Potency [2] | Potency [3] | Potency [4] | Potency [5]

Cc1nnc(N2CCC(C(=O)NC3CCCCC3)CC2)c2nn(-c3ccccc3)c(C)c12
inactive: Potency [1] | Potency [2] | Potency [3] | Potency [4] | Potency [5]
